Screening results from PubChem.
SK-BR-3 tox 24h – SK-BR-3 proliferation inhibitors; 41,000 compounds, 0.47% hits; SK-BR-3 viability, CellTiter-Glo ATP luminescence, 24 h; hits give low values; viability, % at 10 µM;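 active means viability at or below the median of all test compounds minus 3 SD, in both replicates if run twice, cut at about 45% in these data; inconclusive means duplicate replicates that disagree with each other; inactive means viability above that cutoff in every replicate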;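 further: 100% = median untreated cell wells and 0% = median positive control drug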
PKA inh – blocks human protein kinase A activity; PKA Kemptide phosphorylation, Kinase-Glo ATP luminescence; P17612; 65,000 compounds, 0.1% hits; inhibition, % at 6 µM; AID 524;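 active means inhibition above the screen-wide mean inhibition plus 3 SD, cut at about 21% in these data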
ROCK2 inh – ROCK2 (human) kinase inhibition; O75116; purified ROCK2, Kinase-Glo ATP depletion luminescence; inhibition, % at 6 µM; 60,000 compounds, 0.35% hits; AID 604;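 active means inhibition above the screen-wide mean inhibition plus 3 SD, cut at about 18% in these data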;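 further: plate controls were DMSO wells for no effect and Y-27632 control wells after no-enzyme background subtraction for full effect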
Target sequence (O75116 whole entry, looked up): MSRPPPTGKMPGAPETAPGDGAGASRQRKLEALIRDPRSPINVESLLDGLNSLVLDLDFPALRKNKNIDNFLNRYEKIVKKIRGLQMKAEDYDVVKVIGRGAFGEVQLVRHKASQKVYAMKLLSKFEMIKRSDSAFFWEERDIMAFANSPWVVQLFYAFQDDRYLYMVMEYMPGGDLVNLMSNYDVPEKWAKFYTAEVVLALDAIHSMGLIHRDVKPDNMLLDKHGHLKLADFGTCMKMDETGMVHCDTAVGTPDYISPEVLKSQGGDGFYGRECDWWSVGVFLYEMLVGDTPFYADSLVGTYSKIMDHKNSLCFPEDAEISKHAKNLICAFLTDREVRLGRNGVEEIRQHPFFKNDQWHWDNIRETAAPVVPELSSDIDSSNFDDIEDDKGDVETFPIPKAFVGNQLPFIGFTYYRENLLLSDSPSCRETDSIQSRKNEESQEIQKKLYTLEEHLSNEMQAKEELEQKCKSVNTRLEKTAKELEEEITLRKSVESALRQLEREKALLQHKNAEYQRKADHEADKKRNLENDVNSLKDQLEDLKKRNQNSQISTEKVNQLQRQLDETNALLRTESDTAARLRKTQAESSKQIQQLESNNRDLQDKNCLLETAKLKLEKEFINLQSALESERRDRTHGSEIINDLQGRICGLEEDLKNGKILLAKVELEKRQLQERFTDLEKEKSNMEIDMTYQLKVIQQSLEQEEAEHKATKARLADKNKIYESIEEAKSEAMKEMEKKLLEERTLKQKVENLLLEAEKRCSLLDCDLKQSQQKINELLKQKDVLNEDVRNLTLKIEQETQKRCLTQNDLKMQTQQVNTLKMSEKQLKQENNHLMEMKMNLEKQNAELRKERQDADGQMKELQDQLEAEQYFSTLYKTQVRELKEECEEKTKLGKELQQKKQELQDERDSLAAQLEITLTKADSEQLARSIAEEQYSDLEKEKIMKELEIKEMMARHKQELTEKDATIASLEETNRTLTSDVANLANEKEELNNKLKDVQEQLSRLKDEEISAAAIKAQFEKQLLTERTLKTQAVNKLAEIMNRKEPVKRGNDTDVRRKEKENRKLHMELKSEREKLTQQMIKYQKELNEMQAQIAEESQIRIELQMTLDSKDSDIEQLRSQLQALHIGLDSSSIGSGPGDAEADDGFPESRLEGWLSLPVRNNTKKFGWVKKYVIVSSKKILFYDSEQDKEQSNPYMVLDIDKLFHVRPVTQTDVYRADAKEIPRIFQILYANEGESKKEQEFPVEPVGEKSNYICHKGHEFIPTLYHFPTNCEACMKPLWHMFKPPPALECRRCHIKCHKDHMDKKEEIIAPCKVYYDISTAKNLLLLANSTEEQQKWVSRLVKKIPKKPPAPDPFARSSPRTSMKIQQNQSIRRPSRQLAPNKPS
JNK3 inh – JNK3 (human) kinase inhibition. inhibition, % at 8 µM. AID 746. purified JNK3 kinase activity, HTS. P53779. 60,000 compounds, 0.61% hits; in the data active means inhibition above about 17%;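 further: 0% = DMSO and 100% = reference inhibitor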
Her2 expr inh – lowers expression of human Her2 kinase. SKBR-3 HER2 protein level, AlphaScreen, 18-24 h; hits give low values. AID 645. P04626. HER2 level % of control, % at 10 µM. 65,000 compounds, 0.69% hits;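 active means HER2 level under 5% of the carrier-only control; inconclusive means no clear call, values can overlap the other calls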;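 further: 100% = DMSO carrier and 0% = 500 nM PU-H71 HSP90 inhibitor; lower value means stronger loss of Her2 protein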
An asterisk follows results filed as active; ? = inconclusive; nt = no result given. Shown are actives, neighbours in structure and some others; about 1.5% of the full set was active somewhere.

SMILES | SK-BR-3 tox 24h | PKA inh | ROCK2 inh | JNK3 inh | Her2 expr inh
CCC(Sc1nc2cc3c(cc2c(=O)n1Cc1ccco1)OCO3)C(=O)Nc1ccccc1OC (stereo unspecified) | nt | -0.8 | nt | nt | 20.2
Cc1ccc(C(=O)c2coc3ccc(O)c(CN4CCN(C)CC4)c23)cc1 | 65.3 | 9.3 | 7.8 | 3.5 | 75.0
Nc1nc(-c2ccccc2)nn1C(=O)Cc1ccccc1 | nt | 1.5 | -11.1 | 1.4 | 110.8
CCN1C(=O)C(C)S/C1=N\S(=O)(=O)c1ccc(Cl)s1 (stereo unspecified) | nt | 3.2 | 2.8 | -1.0 | 77.3
CCCCOCCCNC(=O)CN1C(=O)c2ccccc2C1=O | 96.3 | nt | nt | nt | -20.6*
O=C(NCC(=O)N(CCc1ccccc1)C(C(=O)NC1CCCC1)c1cccnc1)c1ccco1 (stereo unspecified) | 71.0 | 1.9 | 0.7 | -6.4 | -19.0*
O=C(NCc1ccco1)C1CCN(S(=O)(=O)c2cccc3cccnc23)CC1 | nt | 0.2 | -0.9 | 2.4 | -17.2*
COC(=O)CSc1nnc([C@H](Cc2ccccc2)NC(=O)OC(C)(C)C)o1 | 78.7 | 0.3 | 3.0 | 3.6 | 63.2
CC(=O)N(CC(C)(C)CC=C(C)C)c1ccccc1 | 81.8 | -1.6 | 0.6 | -10.4 | 104.3
Brc1ccc2c(c1)c1nc3ccccc3nc1n2CCN1CCOCC1 | nt | 3.9 | -4.9 | 10.9 | 67.4
CNC(=O)C1CCCN1S(=O)(=O)c1ccc(OC)cc1 (stereo unspecified) | 81.4 | 11.3 | 7.0 | 7.7 | 132.5
O=S(=O)(c1ccc(S(=O)(=O)N2CCCC2)cc1)N1CCCCCC1 | 70.5 | 2.4 | 5.1 | 6.7 | 95.1
Cc1cc2oc3c(c(=O)c2cc1C)C(c1cccc(Br)c1)N(Cc1ccco1)C3=O (stereo unspecified) | 41.7* | -3.2 | -7.9 | -1.9 | 26.2
COc1cc(C)nc(N(C)S(=O)(=O)c2ccccc2Cl)n1 | 51.9 | 6.2 | -0.3 | 1.6 | 71.0
Cc1cccc(OCCSc2cc(C)nc(N)n2)c1 | 68.8 | 6.3 | -3.7 | -3.6 | 78.0
Cc1cccc(C)c1NC(=O)C(c1ccccc1)N1CCC2(CC1)OCCO2 (stereo unspecified) | 33.7* | -1.7 | -2.3 | 1.0 | 83.3
Nc1c(C(=O)NCc2ccc3c(c2)OCO3)c2nc3ccccc3nc2n1CCCN1CCOCC1 | 107.0 | 6.4 | 3.9 | -1.9 | 3.8*
CCN1C(=O)CC(C(=O)Nc2ccc(F)cc2)SC1=Nc1ccc2c(c1)OCO2 (stereo unspecified) | nt | 1.2 | 4.1 | -5.5 | -27.4*
CCOC(=O)c1ccc(N=c2sc(C(=O)OC)cc(=O)n2Cc2ccco2)cc1 | nt | 3.1 | 0.8 | 1.8 | 2.9*
CCOC(=O)CNC(=O)c1ccc2[nH]c3c(c2c1)CCCC3 | nt | 4.8 | 6.0 | -11.6 | 150.4
COc1ccc(C(=O)n2nc(-c3ccccc3)nc2N)cc1OC | 96.3 | 6.5 | 12.4 | 48.9* | 98.0
CCOc1ccccc1NC(=O)C1=C(C)NC(=O)NC1c1cccc(OC)c1OC (stereo unspecified) | 23.3* | 9.6 | 8.3 | 1.6 | 93.1
O=C(Cc1cccs1)NCC1CCCO1 (stereo unspecified) | 34.9* | -5.6 | -4.1 | -11.4 | 88.8
Nc1ccc2c(c1)N1CCN=C1S2 | 101.5 | 4.8 | 1.2 | 1.1 | 85.8
COc1ccc2c(c1OC)C(=O)NC(C)=C(C(=O)OC(C)(C)C)C2O (stereo unspecified) | 89.1 | 7.2 | 7.4 | -5.5 | 65.5
SMILES | SK-BR-3 tox 24h | PKA inh | ROCK2 inh | JNK3 inh | Her2 expr inh
CCOCCCNC(=O)C(c1ccc(OC)cc1)N(Cc1ccc2c(c1)OCO2)C(=O)CNC(C)=O (stereo unspecified) | 61.6 | 3.1 | nt | nt | -21.8*
c1cc(-c2nnc3n2CCCCC3)ccn1 | nt | 8.6 | 6.6 | 5.8 | 141.1
Cc1onc(-c2ccccc2Cl)c1C(=O)OCC(=O)N1CCCc2ccccc21 | nt | 9.0 | 4.0 | 5.2 | 92.4
c1cnc(-c2nnc3n2CCCCC3)cn1 | nt | -3.1 | 0.3 | 1.7 | -16.0*
Cc1ccc(Oc2ccccc2)c(NC=O)c1 | 36.0* | 10.1 | nt | nt | 108.5
O=C1NC2(CCCC2)N=C1c1ccc(Cl)cc1 | nt | 3.4 | -1.6 | 0.3 | 91.5
O=C(CSc1nc2cc(Cl)ccc2s1)c1ccco1 | 71.5 | 2.9 | nt | nt | -1.4*
Clc1ccc2c(c1)C(N1CCNCC1)=Nc1ccccc1O2 | 86.7 | -11.4 | -4.6 | -8.4 | 100.7
Nc1cc(Cl)ccc1Oc1ccccc1 | 99.5 | 1.1 | 1.7 | 0.0 | 87.9
Cc1ccc(C(c2sc3nc(C)nn3c2O)N2CCN(c3ccccc3F)CC2)cc1 (stereo unspecified) | 92.7 | 9.1 | 5.4 | -5.6 | -18.1*
Nc1c(C(=O)NCCN2CCOCC2)c2nc3ccccc3nc2n1-c1ccc2c(c1)OCO2 | 82.5 | 1.6 | 1.3 | 2.4 | 104.5
Cn1c(Cl)cnc1C1CC(=O)c2cc(Cl)ccc2O1 (stereo unspecified) | 69.2 | 3.1 | 4.2 | 0.7 | -14.9*
CCOC(=O)c1ccc2[nH]c3c(c2c1)CCCCC3=O | 100.8 | 15.3 | 5.9 | 23.7* | 68.7
COc1cc(OC)c(NC(=O)CCc2nc(-c3cccs3)no2)cc1Cl | nt | -6.3 | nt | nt | 50.9
COC(=O)c1[nH]c2ccc(C)cc2c1NS(=O)(=O)c1ccc(F)c(C)c1 | 77.7 | 11.0 | 9.2 | -2.5 | 93.3
COC(=O)CCC(=O)Nc1ccc(Br)cc1 | 96.0 | 6.7 | 4.0 | 5.1 | 100.0
O=C(Cc1ccccc1)Nc1ccc2oc(-c3cccnc3)nc2c1 | 82.1 | 8.4 | 2.7 | 1.5 | 108.0
COc1cc(NC(=O)C2CC(c3cccc(OC)c3OC)=NO2)cc(OC)c1OC (stereo unspecified) | nt | 5.9 | 3.6 | 69.0* | 102.1
Cc1ccc(C2C(C(=O)c3cc4ccccc4o3)=C(O)C(=O)N2CCCN(C)C)cc1 (stereo unspecified) | 101.7 | 6.4 | 8.7 | 2.0 | 110.4
COc1ccc(CC(=O)NCc2ccccc2)cc1S(=O)(=O)N1CCOCC1 | nt | 2.8 | 1.9 | 5.0 | 139.9
CC1=C(C(=O)NCc2ccccn2)C2(CCC(C)CC2)OC1=O (stereo unspecified) | nt | 7.0 | 4.3 | -9.3 | 80.7
Cc1cc(C)c(C(=O)CSc2n[nH]c(=O)n2C2CC2)cc1C | nt | 5.9 | 7.5 | 0.4 | 102.6
O=S(=O)(c1ccc2c(c1)C(=NO)c1cc(S(=O)(=O)N3CCCCC3)ccc1-2)N1CCCCC1 | 3.5* | -0.1 | 2.4 | 1.8 | -21.8*
COCCn1c(CN2CCN(c3ccccc3F)CC2)nc2c1c(=O)n(C)c(=O)n2C | nt | 0.8 | 3.0 | -1.1 | 114.1
Nc1ccc(-n2c(N)c(C(=O)NCc3ccc4c(c3)OCO4)c3nc4ccccc4nc32)cc1 | 103.3 | -0.3 | 3.2 | 20.7* | 64.5
FC(F)(F)c1cc(-c2ccco2)nc(NCc2ccco2)n1 | 87.5 | 4.5 | nt | nt | 138.3
COc1cccc(-n2c(SCC(=O)O)nnc2-c2cccnc2)c1 | 78.4 | -5.1 | 0.0 | -3.5 | -17.7*
CC(C)c1ccc(S(=O)(=O)N2CCN(C(=O)c3cccc(F)c3)CC2)cc1 | nt | -2.3 | 0.9 | 0.1 | 95.6
COc1ccc(CNC(=O)C2CCCN2S(=O)(=O)c2ccc(S(=O)(=O)N(C)C)cc2)cc1 (stereo unspecified) | 33.5* | 8.6 | 1.1 | 3.7 | 95.8
